Most compounds without a hit are left out; they make up all but 21% or so of the library.
Sm TGR inh: inhibitors of Schistosoma mansoni thioredoxin glutathione reductase | Q962Y6 | purified TGR, DTNB reduction, TNB absorbance 405 nm | Potency, µM (top dose mostly 114 µM), without a hit: top-dose activity change, negative = inhibition, actives largely listed as inhibitors | 360,000 tested, 3% active; further: potency means the concentration at half of the fitted maximal effect; on the % scale 0 is the no-effect control and ±100 the full control effect; nearly all actives have a fitted effect of over 60% in size
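TGR 20 nM + NADPH 100 uM (dispensed conc.), cpd preinc 15 min RT; start with NADPH (500 uM addition) then DTNB (15 mM addition). Kinetic TNB absorbance, 405 nm filter. Four-parameter Hill fit across titration.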
NS1 inh: influenza NS1 inhibition | Potency, µM (titrated, usually from 46.1 µM), for inactives: at the top dose activity, positive = more growth | AID 2326 | 270,000 tested, 0.4% active; calls by dose curve; further: potency means the concentration at half of the fitted maximal effect; actives are rising curves; nearly all actives have a fitted effect of over 50% in size
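OD600 was taken as the measure of yeast growth restored by compound in an NS1-expressing S. cerevisiae strain. Cells had been washed out of glucose medium and diluted 1:100 into galactose -URA medium, pH 6.0.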
Pf growth 48h: P. falciparum growth inhibition at 48 hours (one generation); P. falciparum luciferase growth in erythrocytes, 48 h; Potency, µM (highest dose often 28.7 µM), for inactives: top-dose activity change, negative = inhibition, hits mostly inhibitors; 310,000 tested, 5.9% active; further: potency means the concentration at half of the fitted maximal effect; on the % scale 0 is the no-effect control and ±100 the full control effect
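Luciferase-expressing P. falciparum in infected erythrocytes (2% hematocrit, 0.1% parasitemia final) in RPMI 1640/0.5% Albumax were exposed to compound for 48 hours at 37 C, 5% CO2; growth read as luminescence.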
Shiga toxin inh: blocks Shiga toxin action in Vero cells; Vero cells, Shiga toxin protein synthesis inhibition reporter; inhibition, % at 38.7 µM; 290,000 tested, 9.2% active; in the data active means inhibition mostly above about 28%, no sharp cut-off; inactive means mostly below about 43%; further: 0% is about no effect
Cycloheximide cs: counter-screen hit for Shiga toxin inhibitors, cycloheximide. cell reporter, cycloheximide protein synthesis inhibition counterscreen. max response, %. 300,000 tested, 12% active. AID 2314; in the data active means max response mostly above about 13%, no sharp cut-off; inactive means mostly below about 14%; further: read at 38.3 µM for the half of the compounds with a filed dose; 0% is about no effect
Pf growth 96h: inhibits malaria parasite growth, 96 h | P. falciparum luciferase reporter growth, 96 h | Potency, µM (highest dose often 28.7 µM), without a hit: at the highest dose activity change, negative = inhibition, usual class: inhibitors | 320,000 tested, 6.9% active | AID 504834; further: potency means the concentration at half of the fitted maximal effect; on the % scale 0 is the no-effect control and ±100 the full control effect
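P. falciparum expressing integrated firefly luciferase grown in erythrocytes (2% hematocrit, 0.05% parasitemia final) with compounds for 96 hours at 37 C, 5% CO2. Growth inhibition read as loss of luminescence after adding luciferase detection reagent.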
Active calls of the source: *; i = inactive; ? = inconclusive; / = no result given; [ ] = remark or other dose. Unless noted, the call rests on the fitted dose curve; in most records, active means well fitted curve in the direction sought with a large enough effect; inconclusive means small, poorly fitted or top-dose-only effect, or another doubt; inactive means no such curve, though single readings can be large; an effect the other way counts as inactive or inconclusive.

SMILES | Sm TGR inh | NS1 inh | Pf growth 48h | Shiga toxin inh | Cycloheximide cs | Pf growth 96h
COc1ccc(CC(=O)Nc2ccccc2C(=O)N2CCCC2)cc1 | 0% | 7% | 19% | 7 | -2 | 10%
N=c1c(C(=O)NCCN2CCOCC2)cc2c(=O)n3ccccc3nc2n1CCCN1CCOCC1 | -10% | 16% | ? | -4 | -9 | 39%
Cc1ccn2c(C(=O)N/N=C\c3cccs3)c(C)nc2c1 | 0% | -7% | 6% | 43 | 16* | ?
CN1CCN(c2nc(-c3ccccc3)nc3c2oc2ccccc23)CC1 | 0% | -50% | ? | -16 | 1 | 5.9µM*
COc1ccc(-c2nc3ncnn3cc2C)cc1F | 10% | -3% | 33% | -2 | 4 | ?
Cc1c(CCOC(=O)c2ccc(N3CCOCC3)c([N+](=O)[O-])c2)sc[n+]1CC#N | 0.89µM* | 5% | 95% | 14 | 15 | ?
CCNC(=S)N/N=C(\C)c1cc2ccccc2o1 | -4% | 3% | ? | 10 | 18* | ?
CC(=O)N/C(=C\c1ccc(C)cc1)C(=O)O | 20% | / | 19% | 23 | -4 | 28%
Cc1ccc2[nH]c(C(=O)N/N=C/c3ccccc3O)c(C)c2c1 | -10% | 1% | 2.3µM* | 61* | 25* | 4.7µM*
CC(C)C[C@H](NC(=O)c1[nH]cnc1C(=O)Nc1ccc(CNC(=O)OC(C)(C)C)cc1)C(=O)OCc1ccccc1 | -2% | -3% | 12µM* | -4 | -1 | ?
COc1cc(CN2CCCC(CO)(Cc3ccccc3)C2)ccc1O (stereo unspecified) | -29% | ? | 16% | / | -1 | 10µM*
NNC(=S)Nc1ccccc1Cl | -11% | 0% | 49% | 86* | 43* | ?
Cc1nn(-c2ccccc2)c(C)c1C(=O)OCc1ccc(C#N)cc1 | -1% | -10% | -11% | 25 | 36* | 5%
NC(=O)c1cc2ccc(O)cc2oc1=Nc1ccccc1 | -9% | -101% | 59% | 50* | 63* | 21%
CNC(=S)N1N=C(c2ccccc2)CC1c1ccc(OC)c(OC)c1 (stereo unspecified) | -9% | 3% | -18% | -10 | -2 | -14%
O=C(c1ccncc1)N1CCc2ccccc2C1 | 1% | 1% | 30% | -9 | -2 | 0%
CC(C)CCOc1cccc(C2c3c(oc4ccccc4c3=O)C(=O)N2CCCN2CCOCC2)c1 (stereo unspecified) | / | 16% | / | / | / | /
O=C(N/N=C/c1cccc(O)c1)N/N=C/c1cccc(O)c1 | -2% | -7% | ? | 55* | 28* | ?
CCOc1ccc(N2C(=O)CC(N(Cc3ccco3)C(C)=O)C2=O)cc1 (stereo unspecified) | 50µM* | 4% | 17% | -2 | 0 | ?
O=C(CCc1nc2ccccc2c(=O)[nH]1)NNC(=O)COc1cccc(F)c1 | -3% | / | 3% | / | / | -16%
O=C(NC12CC3CC(CC(C3)C1)C2)c1cncc(Br)c1 | 10% | -25% | -16% | 15 | -2 | ?
CC(=O)Nc1c(-c2ccc3ccccc3c2)nc2ccccn12 | -5% | 0% | -12%[0.00184 µM] | 104* | 21* | 149%
Cc1nc(Nc2ccccc2)sc1C(=O)c1ccc(F)cc1 | -12% | -10% | ? | 143* | 67* | ?
CCOC(=O)c1ccc(NC(=O)CCCN2C(=O)NC3(CCCC3)C2=O)cc1 | -1% | / | ? | / | / | ?
Cc1ccc(OCCOc2ccc(Br)cc2)c([N+](=O)[O-])n1 | -5% | -23% | 172% | 154* | 72* | 188%
SMILES | Sm TGR inh | NS1 inh | Pf growth 48h | Shiga toxin inh | Cycloheximide cs | Pf growth 96h
CN(Cc1c(C(=O)N/N=C/c2cccc(O)c2)nnn1-c1nonc1N)c1ccccc1 | -12% | -4% | 11% | -13 | -9 | 53%
CCc1ccc(Cc2cnc(NC(=O)c3ccc4c(c3)CC(c3ccccc3)OC4=O)s2)cc1 (stereo unspecified) | 3% | / | / | / | / | /
CCOc1ccccc1NC(=O)c1c(NCc2sccc2C)sc2c1CCC(C)C2 (stereo unspecified) | -2% | / | / | / | / | /
Cc1ccc(C)c(-c2ccc(C(=O)O)o2)c1 | / | / | / | i | 23 | /
CCOC(=O)C1(CC2CC2)CCN(Cc2cnc(-c3ccc(OC)cc3)nc2)CC1 | -1% | -1% | ? | 11 | -2 | ?
CCOC(=O)C1(C(C)C)Oc2ccccc2C(c2ccc(OC)cc2)=C1C(=O)OC (stereo unspecified) | / | / | / | i | 5 | /
CC1(C)C(=O)OC(C(=O)c2ccc(C(C)(C)C)cc2)C(C)(C)C1=O (stereo unspecified) | -2% | -3% | / | -8 | 8 | ?
O=C(Oc1ccc(=O)n(-c2ccccc2)n1)c1cccc(Cl)c1 | 16µM* | -26% | 32% | 21 | 0 | 42%
O/C(=C\c1ccc2ccccc2n1)c1ccc(O)cc1O | 0% | / | 365% | 39* | 33* | i
O=[N+]([O-])c1nn(-c2ccc3c(c2)OCCO3)n(O)c1=NCc1ccc(F)cc1Cl | -6% | / | 339% | 131* | 50* | 18%
O=C(C1CCCCC1)N1CCC(c2nc3c(nnn3Cc3ccccc3Cl)c(=O)[nH]2)CC1 | / | 0% | / | / | / | /
COc1ccc([C@@H]2[C@@H]3C(=O)N(C(C)(C)C)C(=O)[C@@H]3[C@]3(C)C(=O)N(c4ccc(C)cc4)C(=O)N23)cc1 | 16% | -10% | -10% | -3 | -2 | 9%
COc1cc(N)c(Cl)cc1C(=O)OCC(=O)Nc1cccnc1Cl | -4% | / | 2% | / | / | 25%
Cc1ccccc1CNC(=O)c1ccc(Cn2c(SCc3ccccc3)nc3cccnc32)cc1 | -3% | / | / | / | / | /
Cc1ccccc1OCC(=O)Nc1cc(-c2cccc(Br)c2)nn1-c1ccccc1 | 2% | / | / | / | / | /
O=C(NC1CCCCCCC1)c1ccc2c(c1)OCO2 | -20% | -31% | -60% | 48* | 42* | 2%
CC(=O)Nc1cccc2c1C(=O)N(c1cccc(OC(C)=O)c1)C2=O | -2% | / | 7% | -1 | 2 | 0%
O=C(Nc1cccnc1)c1c(F)cccc1F | 2% | 4% | 20% | 1 | 7 | /
Cc1ccc(N/C=C(/C#N)c2ccsc2)cc1 | -1% | -42% | 122% | 132* | 41* | 130%
CCOCCc1nn2c(=O)cc(COC(=O)CNC(=O)c3ccc(F)cc3)nc2s1 | 3% | / | / | / | / | /
COc1cccc(NC(=O)c2c(C)nn(-c3ccccc3)c2Cl)c1 | -5% | -34% | 32% | 31 | 19* | 4.7µM*
CCOc1ccc(CN2CCCC(N3CCN(c4ccc(OC)cc4)CC3)C2)cc1 (stereo unspecified) | 17% | 29% | ? | -3 | 1 | ?
O=C(COc1cccc2ccccc12)NCc1cccnc1 | 9% | -2% | 11% | -13 | 15 | 29%
CCOc1ccc(CNC(=O)Cn2ccc3cc(S(=O)(=O)N4CCCCCC4)ccc32)cc1 | -2% | 11% | ? | 14 | 14 | ?
